Many of the other results were omitted from the sample, so hits are more common in it than they were.
PDI inh = inhibitors of human protein disulfide isomerase | P07237 | PDI insulin aggregation turbidity, A650, 90 min | inhibition, % at 10 µM | actives 0.052% (n = 350,000) | AID 588391;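 active = mean inhibition across replicates of 30% or more, whatever share of single replicates reach that level; inconclusive = mean inhibition below 30% while every single replicate reaches 30%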
Target sequence (P07237 whole entry, looked up): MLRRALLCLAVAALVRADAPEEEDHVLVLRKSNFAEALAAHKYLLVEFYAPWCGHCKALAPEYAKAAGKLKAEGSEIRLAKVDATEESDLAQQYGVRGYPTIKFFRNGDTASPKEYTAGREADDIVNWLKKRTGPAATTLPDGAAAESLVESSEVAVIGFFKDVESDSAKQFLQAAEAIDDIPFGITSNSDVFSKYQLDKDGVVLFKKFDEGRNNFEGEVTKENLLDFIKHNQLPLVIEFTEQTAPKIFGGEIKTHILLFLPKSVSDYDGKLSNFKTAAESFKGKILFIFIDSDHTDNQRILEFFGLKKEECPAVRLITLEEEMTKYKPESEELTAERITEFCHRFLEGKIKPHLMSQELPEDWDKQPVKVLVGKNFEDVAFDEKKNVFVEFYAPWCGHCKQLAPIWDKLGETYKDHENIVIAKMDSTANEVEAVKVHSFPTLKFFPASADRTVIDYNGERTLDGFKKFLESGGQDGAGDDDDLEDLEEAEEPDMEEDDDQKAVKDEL
NRP1-CendR mod = alters CendR peptide binding to human NRP-1; actives 0.85% (n = 360,000); O14786; inhibition, % at 25 µM; AID 602438; FAM-RPARPAR peptide binding to NRP-1, fluorescence polarization;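 active = inhibition or corrected inhibition above about 18%, plus a signal ratio from 0.5 to 1.5, limit read from the data, passing the limit was not always enough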
ARNT TACC3 PPI = ARNT/TACC3 interaction disruption | inhibition, % at 9.99 µM | actives 0.66% (n = 390,000) | AlphaScreen His-ARNT PAS-B/GST-TACC3 binding, luminescence; TACC3 fragment carries E629A point mutation | Q9Y6A5;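 active = mean inhibition of replicates at least 50% and at least half of replicates each reaching 50%; inconclusive = half or more replicates reach 50% but mean below 50%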;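 note: 0% = complete ARNT plus TACC3 wells and 100% = ARNT alone without TACC3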
ALR inh = blocks human ALR sulfhydryl oxidase activity. P55789. purified ALR, DTT oxidation, H2O2 HRP-luminol luminescence. inhibition, % (test concentration not listed). actives 3.8% (n = 290,000). AID 485317;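 active = mean replicate inhibition above about 79%, with every replicate also reaching it, limit read from the data; inconclusive = only one of the two criteria met; inactive = mean below limit and not every replicate reaching it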
ERp5 inh = ERp5 (human) disulfide isomerase inhibition; Q15084; ERp5 insulin aggregation, absorbance 650 nm, 90 min; inhibition, % at 9.99 µM; actives 0.05% (n = 350,000); AID 651711;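 active = mean replicate inhibition above about 25%, with every replicate also reaching it, limit read from the data, passing the limit was not always enough; inconclusive = only one of those two criteria met; inactive = neither criterion met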
PglD inh = blocks C. jejuni PglD acetyltransferase activity. purified PglD enzyme, DTNB colorimetric CoA detection. inhibition, % at 12.5 µM. actives 0.098% (n = 360,000). AID 602405; in the data active = inhibition above about 16%, passing the limit was not always enough; inconclusive = no clear call, values can overlap the other calls
An asterisk follows results filed as active; ? = inconclusive; nt = not tested or not shown.

SMILES	PDI inh	NRP1-CendR mod	ARNT TACC3 PPI	ALR inh	ERp5 inh	PglD inh
C[C@@H]1CCCCO[C@@H](CN(C)Cc2ccc(C(F)(F)F)cc2)[C@H](C)CN([C@@H](C)CO)C(=O)c2cc(NS(=O)(=O)c3ccc(Cl)cc3)ccc2O1	nt	nt	1	nt	0	3
COc1ccc(C(=O)Nc2ccc3c(c2)C(=O)N(C)C[C@H](OC)[C@@H](C)CN(C(C)=O)[C@H](C)CO3)cc1	nt	nt	-4	nt	-3	-3
COc1ccc2[nH]c(C(=O)O)c(NS(=O)(=O)c3ccc(F)cc3)c2c1	0	0	4	90*	-8	1
CC1Nc2ncnc(N3CCOCC3)c2N(Cc2ccccc2)C1=O (centres undefined)	-2	-16	23*	2	-5	0
Oc1cccc(C(O)CNCc2ccc(-c3ccccc3)cc2)c1 (centres undefined)	1	28*	11	6	6	-2
CN1C(=O)c2cc(NC(=O)C3CCCC3)ccc2OC[C@@H]2O[C@H](CC(=O)NCc3ccccc3F)CC[C@@H]21	nt	nt	nt	nt	-3	nt
C[C@@H]1CCCCO[C@@H](CN(C)Cc2ccc(Cl)c(Cl)c2)[C@@H](C)CN([C@H](C)CO)C(=O)c2cc(NS(C)(=O)=O)ccc2O1	nt	nt	-5	nt	3	-2
C[C@H](CO)N1C[C@H](C)[C@@H](CN(C)Cc2cccc(F)c2)Oc2ncc(C3=CCCC3)cc2C1=O	nt	nt	5	nt	0	-3
Oc1ccc(CCNc2c3ccccc3nc3ccccc23)cc1O	-4	13	24	99*	1	-3
CCOC(=O)CSc1nc(N)c(C(=O)Nc2ccc(N(C)C)cc2)s1	-1	2	13	88*	nt	-2
COc1ccc(-c2cc(-c3ccccc3)nc(=O)[nH]2)cc1	2	-1	1	1	-2	nt
NS(=O)(=O)c1cccnc1Nc1cccc(Cl)c1Cl	0	24*	-1	5	nt	6
CCOC(=O)N1CCN(C(=O)C2CCC(CNS(=O)(=O)c3ccc(Cl)cc3)CC2)CC1 (centres undefined)	-4	27*	nt	-2	nt	4
C[C@H](CO)N1C[C@H](C)[C@@H](CN(C)Cc2ccc(F)cc2)Oc2ncc(C#CCN(C)C)cc2C1=O	nt	nt	-5	nt	-4	1
O=C1CCCCN1CCCC(=O)N1CCCC(Nc2ccccc2)C1 (centres undefined)	-1	-11	-3	99*	3	-4
Cc1csc(=N)n1-c1ccc(Cl)cc1	-3	13	1	96*	4	-2
CCCNC(=O)N[C@@H]1CC[C@H](CCn2cc(-c3cccc(F)c3)nn2)O[C@H]1CO	nt	nt	nt	nt	-3	5
O=C(/C=C/c1ccccc1)NC(=S)NNC(=O)c1cccnc1	-3	-11	29	?	nt	4
CC1CC(C)(C)NC(=S)N1CCCC(=O)N1CCN(c2ccc(F)cc2)CC1 (centres undefined)	-1	16	10	83*	nt	-1
Cc1cc(O)c(-c2cc(C(=O)Nc3cccnc3)[nH]n2)cc1C	-12	-6	-2	-1	3	9
CCC(=O)N[C@@H]1CC[C@H](CCNC(=O)Nc2ccc(F)cc2)O[C@H]1CO	nt	nt	-2	nt	-10	3
COCC(=O)Nc1ccc2c(c1)C(=O)N(C)C[C@H](OC)[C@H](C)CN(C(=O)CC1CC1)[C@@H](C)CO2	nt	nt	-2	nt	6	1
COc1ccc(/C=N/NC(=O)c2ccncc2)cc1CN1CCN(c2ccc(F)cc2)CC1	-2	7	6	99*	0	-1
CCn1c(C)nc2cc(C(=O)N/N=C/c3ccc(OC)cc3)ccc21	12	-2	nt	2	-3	nt
COc1cccc(-c2nc(CS(=O)(=O)CC(=O)NCCCN3CCN(C)CC3)c(C)o2)c1	2	-14	3	99*	3	-3
SMILES	PDI inh	NRP1-CendR mod	ARNT TACC3 PPI	ALR inh	ERp5 inh	PglD inh
C[C@H](CO)N1C[C@H](C)[C@H](CN(C)C(=O)[C@H](Cc2ccccc2)N(C)C)OCc2ccccc2-c2c(n(C)c3ccccc23)C1=O	nt	nt	nt	nt	-4	-6
COc1ccc(-c2cn(CCC(=O)O)c(-c3ccncc3)n2)cc1	1	7	-6	69	3	0
CCS(=O)(=O)NCC(c1ccco1)N1CCN(c2ccccc2)CC1 (centres undefined)	-3	0	-6	93*	nt	1
CN1CCN(C(=O)C[C@@H]2C[C@@H]3c4cc(NC(=O)Nc5ccc(C(F)(F)F)cc5)ccc4O[C@@H]3[C@H](CO)O2)CC1	nt	nt	-1	nt	3	-1
O=C(N/N=C/c1ccc(Br)s1)c1cccnc1	3	7	13	-4	nt	nt
O=C(NNC(=S)Nc1ccccc1)c1ccco1	3	-2	3	36	nt	-1
CC(=O)N1[C@H](C(=O)NCc2ccccc2Cl)[C@@H](CO)[C@@H]2Cn3c(ccc(-c4cncnc4)c3=O)[C@@H]21	nt	nt	1	nt	2	2
COc1ccc2c3c(n(C)c2c1)[C@@H](CO)N(C(=O)Nc1ccc(F)cc1)CC31CCN(C(=O)CN2CCOCC2)CC1	nt	nt	nt	nt	0	nt
O=C(N/N=C/c1ccc(O)cc1)NC12CC3CC(CC(C3)C1)C2	?	21	3	93*	0	-2
COC(=O)N1CCCCC1c1cc(C(=O)N2CCOCC2)no1 (centres undefined)	4	26*	nt	nt	5	-3
COCCNC(=S)N/N=C(\C)c1ccc(O)cc1	1	1	6	99*	nt	-4
C[C@H]1CN([C@@H](C)CO)C(=O)Cc2cc(NC(=O)c3ccncc3)ccc2O[C@H]1CN(C)C(=O)Nc1cccc2ccccc12	nt	nt	0	nt	1	5
CCCS(=O)(=O)N1CCN=C1SCc1ccc(F)cc1	0	7	-3	92*	0	4
CCc1ccc(/C=C2\SC(=S)N(CCCC(=O)Nc3ccccc3C(=O)O)C2=O)cc1	8	-48	0	97*	-15	-4
Cc1occc1C(=O)NCc1ccccn1	4	-2	0	82*	nt	-3
COc1ccccc1-c1n[nH]c(=S)n1-c1ccccc1	-4	8	-3	93*	nt	4
COc1ccccc1CNC(=O)C1CCN(S(=O)(=O)c2cccc([N+](=O)[O-])c2)CC1	5	5	12	-8	-1	2
NC(=O)c1ccc(CSc2nc3ccccc3s2)cc1	0	3	0	92*	-1	5
CC(=O)Nc1ccc(-n2cnnn2)cc1	1	6	-3	nt	nt	nt
Cc1ccc(NC(=O)CSC(N)=O)cc1Cl	9	0	-5	100*	nt	nt
Cc1nnc(C)n1/N=C/c1c(O)ccc2ccccc12	1	-3	9	-35	-3	-7
CCN(CC)c1ccc(NC(=O)C2CC3CCC2C3)cc1 (centres undefined)	-5	-1	11	99*	nt	4
O=C1C(Cl)=C(NS(=O)(=O)c2ccc([N+](=O)[O-])cc2)C(=O)c2ccccc21	9	26*	19	0	?	nt
Cc1noc(C)c1NC(=O)Nc1ccc2c(c1)C(=O)N([C@@H](C)CO)C[C@@H](C)[C@@H](CN(C)C(=O)C1CCCCC1)OCCCC[C@@H](C)O2	nt	nt	-7	nt	-2	3
